Screen size: about 5,500 compounds; about 2,000 (36%) were called active. Inconclusive results (about 18%) are left out. No stated cut-off is given here; in the data, active means normalized growth mostly below about 0.91 (no sharp cut-off); inconclusive means no clear call, values can overlap the other calls; inactive means mostly above about 0.92. The list shows a part of the results.
Experiment: chemical genetic growth profiling, strain panel (AID 1159580);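 further: tested at 20 µM; growth read once vehicle control cultures reached saturation at 30 °C; 1 = growth at the plate median or of vehicle wells; lower values mean less growth of the strain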
Conditions: S. cerevisiae deletion strains, growth OD
[1] = locus YAR019C, strain CDC15, active compounds read low
[2] = locus YBL105C, strain PKC1, active compounds read low
[3] = locus YBR135W, strain CKS1, active compounds read low
[4] = locus YBR136W, strain MEC1, active compounds read low
[5] = locus YBR160W, strain CDC28, active compounds read low
[6] = locus YDL017W, strain CDC7, active compounds read low
[7] = locus YDL028C, strain MPS1, active compounds read low
[8] = locus YDL101C, strain DUN1, active compounds read low
[9] = locus YDL108W, strain KIN28, active compounds read low
[10] = locus YDL132W, strain cdc53, active compounds read low
[11] = locus YDL214C, strain PRR2, active compounds read low
[12] = locus YDR052C, strain DBF4, active compounds read low
[13] = locus YDR054C, strain cdc34, active compounds read low
[14] = locus YDR226W, strain ADK1, active compounds read low
[15] = locus YDR477W, strain SNF1, active compounds read low
[16] = locus YER123W, strain YCK3, active compounds read low
[17] = locus YER133W, strain GLC7, active compounds read low
[18] = locus YFL009W, strain cdc4, active compounds read low
[19] = locus YFL029C, strain CAK1, active compounds read low
[20] = locus YFR003C, strain YPI1, active compounds read low
[21] = locus YFR019W, strain FAB1, active compounds read low
[22] = locus YFR028C, strain CDC14, active compounds read low
[23] = locus YGR040W, strain KSS1, active compounds read low
[24] = locus YGR052W, strain FMP48, active compounds read low
[25] = locus YGR092W, strain DBF2, active compounds read low
[26] = locus YHR030C, strain SLT2, active compounds read low
[27] = locus YHR079C, strain IRE1, active compounds read low
[28] = locus YHR082C, strain KSP1, active compounds read low
[29] = locus YHR205W, strain SCH9, active compounds read low
[30] = locus YIL147C, strain SLN1, active compounds read low
[31] = locus YJL095W, strain BCK1, active compounds read low
[32] = locus YJR016C, strain ILV3, active compounds read low
[33] = locus YJR066W, strain TOR1 (second series), active compounds read low
[34] = locus YJR066W, strain TOR1, active compounds read low
[35] = locus YKL048C, strain ELM1, active compounds read low
[36] = locus YKL101W, strain HSL1, active compounds read low
[37] = locus YKL193C, strain SDS22, active compounds read low
[38] = locus YKL203C, strain TOR2, active compounds read low
[39] = locus YLR113W, strain HOG1, active compounds read low
[40] = locus YML070W, strain DAK1, active compounds read low
[41] = locus YMR001C, strain CDC5, active compounds read low
[42] = locus YMR205C, strain PFK2 (second series), active compounds read low
[43] = locus YMR277W, strain FCP1, active compounds read low
[44] = locus YNL006W, strain LST8, active compounds read low
[45] = locus YNL020C, strain ARK1, active compounds read low
[46] = locus YNL161W, strain CBK1, active compounds read low
[47] = locus YNL183C, strain NPR1, active compounds read low
[48] = locus YNL207W, strain RIO2, active compounds read low
[49] = locus YNL222W, strain SSU72, active compounds read low
[50] = locus YNL307C, strain MCK1 (second series), active compounds read low
[51] = locus YOL078W, strain AVO1, active compounds read low
[52] = locus YOL136C, strain PFK27, active compounds read low
[53] = locus YOR061W, strain CKA2, active compounds read low
[54] = locus YOR119C, strain RIO1, active compounds read low
[55] = locus YOR231W, strain MKK1, active compounds read low
[56] = locus YOR329C, strain SCD5, active compounds read low
[57] = locus YPL031C, strain PHO85, active compounds read low
[58] = locus YPL153C, strain RAD53, active compounds read low
[59] = locus YPL204W, strain HRR25, active compounds read low
[60] = locus YPL209C, strain IPL1, active compounds read low
[61] = locus YPL256C, strain CLN2, active compounds read low
[62] = locus YPR025C, strain CCL1, active compounds read low
[63] = locus YPR106W, strain ISR1, active compounds read low
[64] = locus YPR111W, strain DBF20, active compounds read low
[65] = strain NNK1, active compounds read low
[66] = strain TSCII, active compounds read low
[67] = locus YDR150W, strain NUM1, active compounds read low
[68] = locus YGR078C, strain PAC10, active compounds read low
[69] = locus YJR075W, strain HOC1, active compounds read low
[70] = locus YPL241C, strain CIN2, active compounds read low

Measured: normalized growth

CC(C)(O)C#Cc1ccc(/C=N\Nc2ccccc2)cc1
active: [16] 0.569 | [21] 0.589 | [25] 0.13 | [26] 0.507 | [31] 0.497 | [33] 0.557 | [35] 0.756 | [39] 0.718 | [40] 0.556 | [50] 0.41 | [52] 0.614 | [53] 0.366 | [55] 0.551 | [58] 0.565 | [59] 0.602 | [61] 0.766
inactive: [1] 0.966 | [2] 0.963 | [3] 0.952 | [4] 0.954 | [5] 0.954 | [6] 0.961 | [7] 0.952 | [8] 0.954 | [9] 0.965 | [10] 0.949 | [11] 0.822 | [12] 0.955 | [13] 0.957 | [14] 0.968 | [15] 0.767 | [17] 0.799 | [18] 0.948 | [19] 0.957 | [20] 0.957 | [22] 0.965 | [23] 0.784 | [24] 0.716 | [27] 0.585 | [28] 0.795 | [29] 0.88 | [30] 0.954 | locus YJL128C, strain PBS2, active compounds read low 0.995 | [32] 0.948 | [34] 0.644 | [36] 0.78 | [37] 0.954 | [38] 0.831 | locus YLR133W, strain CKI1, active compounds read low 0.798 | [41] 0.96 | [42] 0.872 | [43] 0.963 | [44] 0.954 | [45] 0.811 | [46] 0.954 | [47] 0.735 | [48] 0.958 | [49] 0.953 | [51] 0.952 | [54] 0.799 | [56] 0.955 | [57] 0.686 | [60] 0.959 | [62] 0.948 | [63] 0.974 | [64] 0.968 | [65] 0.979 | [66] 0.951

CC(C)(O)C#Cc1ccc(/C=N\O)cc1
inactive: locus YAL013W, strain DEP1, active compounds read low 1.01 | locus YBR229C, strain ROT2, active compounds read low 0.996 | [8] 0.99 | locus YDL134C, strain PPH21, active compounds read low 0.981 | [67] 0.938 | locus YEL061C, strain CIN8, active compounds read low 0.984 | [68] 1.03 | [26] 1 | locus YHR087W, strain rtc3, active compounds read low 0.988 | locus YJR043C, strain POL32, active compounds read low 1.02 | [69] 0.992 | locus YKL190W, strain CNB1, active compounds read low 1 | locus YLR039C, strain RIC1, active compounds read low 0.991 | locus YLR058C, strain SHM2 (second series), active compounds read low 1.01 | locus YLR085C, strain ARP6, active compounds read low 0.939 | locus YLR262C, strain YPT6, active compounds read low 0.968 | locus YML094W, strain GIM5, active compounds read low 0.975 | locus YMR219W, strain ESC1, active compounds read low 0.987 | locus YMR263W, strain SAP30, active compounds read low 0.962 | locus YNL128W, strain TEP1, active compounds read low 0.998 | locus YNL153C, strain GIM3, active compounds read low 1 | locus YNL298W, strain CLA4 (second series), active compounds read low 0.977 | locus YNL322C, strain KRE1, active compounds read low 0.992 | locus YNR030W, strain Alg12, active compounds read low 1 | locus YPL055C, strain LGE1, active compounds read low 0.936 | [70] 0.959 | locus YPR135W, strain CTF4, active compounds read low 0.994

CC(C)(O)C#Cc1ccc(/C=N\Nc2c(Cl)cc(Cl)cc2Cl)cc1
active: [26] 0.354 | [28] 0.591 | [31] 0.341 | [39] 0.574 | [61] 0.766
inactive: [1] 0.982 | [2] 0.982 | [3] 0.962 | [4] 0.979 | [5] 0.969 | [6] 0.982 | [7] 0.973 | [8] 0.986 | [9] 0.968 | [10] 0.969 | [11] 0.881 | [12] 0.978 | [13] 0.963 | [14] 0.978 | [15] 0.773 | [16] 0.86 | [17] 0.862 | [18] 0.975 | [19] 0.973 | [20] 0.978 | [21] 0.848 | [22] 0.976 | [23] 0.833 | [24] 0.769 | [25] 0.746 | [27] 0.668 | [29] 0.832 | [30] 0.973 | locus YJL157C, strain FAR1, active compounds read low 0.886 | [32] 0.973 | [33] 0.86 | [34] 0.728 | [35] 0.93 | locus YKL067W, strain YNK1, active compounds read low 0.893 | [36] 0.765 | [37] 0.974 | [38] 0.838 | [40] 0.707 | [41] 0.974 | [42] 0.925 | [43] 0.971 | [44] 0.984 | [45] 0.758 | [46] 0.98 | [47] 0.728 | [48] 0.981 | [49] 0.979 | [50] 0.768 | [51] 0.978 | [52] 0.904 | [53] 0.73 | [54] 1.03 | [55] 0.708 | [56] 0.983 | [57] 0.709 | [58] 0.85 | [59] 0.839 | [60] 0.979 | [62] 0.972 | [63] 0.977 | [64] 0.962 | [65] 0.972 | [66] 0.977

CN(C)CCCO[C@@H]1[C@H]2OC(C)(C)O[C@H]2O[C@@H]1C(O)CO (stereo not given in full)
inactive: locus YAL040C, strain CLN3, active compounds read low 1 | locus YCL061C, strain MRC1 (second series), active compounds read low 1 | [67] 1 | locus YDR363W, strain ESC2, active compounds read low 1 | locus YER002W, strain NOP16, active compounds read low 1.02 | [68] 1.01 | [69] 1.01 | locus YNL175C, strain NOP13, active compounds read low 1.01 | locus YNL197C, strain WHI3, active compounds read low 1.03 | locus YNL224C, strain SQS1, active compounds read low 1 | locus YOR083W, strain WHI5 (second series), active compounds read low 1.01 | [70] 1.01
